Shown are actives, neighbours in structure and some others; about 7.4% of the full set was active somewhere.
NPC1 promoter act – activators of NPC1 promoter | AID 485313 | Huh7 NPC1 promoter luciferase reporter, 24 h | Potency, µM (series often up to 9.22 µM), for inactives: at the highest dose activation, usual class: activators | 320,000 tested, 2.4% active; further: % of control where 0% means no effect; nearly all actives have a fitted effect of over 60% in size
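Huh7 cells stably carrying NPC1 promoter–luciferase, plated in Opti-MEM with 10% FBS for 2 h, were exposed to compound in DMSO for 24 h at 37 °C; luciferase reagent was added for 10 min and luminescence read.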
FLuc modulator – inhibits or activates purified firefly luciferase, miR-21 counter-screen | P08659 | purified FLuc, Km substrates, luminescence inhibition | Potency, µM (top dose mostly 57.5 µM), inactives show at the top dose activity change, negative = inhibition, hits mostly inhibitors | 360,000 tested, 6.9% active | AID 588342;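 further: plate controls were vehicle for no effect and reference inhibitor for full effect; nearly all actives have a fitted effect of over 55% in size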
Target sequence (P08659 whole entry, looked up): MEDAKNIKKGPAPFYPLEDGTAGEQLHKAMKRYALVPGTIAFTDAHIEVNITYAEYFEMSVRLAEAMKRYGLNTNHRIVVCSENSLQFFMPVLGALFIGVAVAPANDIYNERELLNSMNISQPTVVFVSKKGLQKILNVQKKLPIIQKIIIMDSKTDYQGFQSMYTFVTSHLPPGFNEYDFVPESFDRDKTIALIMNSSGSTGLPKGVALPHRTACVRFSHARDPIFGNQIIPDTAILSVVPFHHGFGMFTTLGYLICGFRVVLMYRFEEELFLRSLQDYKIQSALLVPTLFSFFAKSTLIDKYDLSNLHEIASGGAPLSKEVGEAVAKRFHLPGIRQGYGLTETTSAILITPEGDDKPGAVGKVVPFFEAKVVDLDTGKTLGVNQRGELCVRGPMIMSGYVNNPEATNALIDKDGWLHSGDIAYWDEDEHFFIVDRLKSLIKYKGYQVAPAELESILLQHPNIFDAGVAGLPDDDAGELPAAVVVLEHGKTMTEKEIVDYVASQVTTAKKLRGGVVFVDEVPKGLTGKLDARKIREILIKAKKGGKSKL
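Biochemical qHTS of compounds, final roughly 60 µM downward over six points, against 10 nM purified firefly luciferase using Km concentrations of substrates (10 uM D-luciferin, 10 uM ATP) in Tris acetate pH 7.5 buffer; luminescence output.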
ELG1 genotox – induces genotoxicity in HEK293T cells with luciferase-tagged ELG1. Potency, µM (series often up to 46 µM), for inactives: at the highest dose activity change, positive = activation, actives largely listed as activators. HEK293T ELG1-luciferase reporter, luminescence, 16 h. 330,000 tested, 1.3% active; further: % of control where 0% means no effect; nearly all actives have a fitted effect of over 60% in size
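Reporter readout depends on ELG1 protein level, which increases with genetic stress. After 16 hr compound exposure at 37 °C, luciferase activity was quantified using ONE-Glo.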
SMN2 splice enh – SMN2 splice variant enhancement; AID 1458; Potency, µM (titrated, usually from 46.1 µM), for inactives: at the highest dose activity change, positive = activation, most hits filed as activators; 210,000 tested, 2.8% active; HEK293 SMN2-luciferase splicing reporter, luminescence, 30-36 h; further: % of control where 0% means no effect; nearly all actives have a fitted effect of over 55% in size
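HEK293 cells carry an SMN2 […]–luciferase reporter in which exon 7 inclusion puts luciferase in frame. Cells were plated 10-12 h before compound addition, then incubated 30-36 h at 37C. ONE-Glo luminescence was read; sodium butyrate at 4.5 mM final served as control.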
Rab9 promoter act – activators of Rab9 promoter | Huh7 Rab9 promoter-luciferase reporter, luminescence, 24 h | Potency, µM (highest dose often 9.22 µM), inactives show at the highest dose activation, negative = inhibition, hits mostly activators | 320,000 tested, 2.8% active | AID 485297; further: % of control where 0% means no effect; nearly all actives have a fitted effect of over 60% in size
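Quantitative HTS format; Huh7 Rab9-luciferase reporter cells (1500/well) receive compound 2 h post-plating, incubate 24 h at 37 °C, then get luciferase reagent for 10 min before luminescence reading.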
Numbers without * were called inactive; ? = inconclusive; . = no result given; [ ] = dose if it differs, or a comment. The call rests on the fitted dose curve; in most records, active means well fitted curve in the direction sought with a large enough effect; inconclusive means small, poorly fitted or top-dose-only effect, or another doubt; inactive means no such curve, though single readings can be large; an effect the other way counts as inactive or inconclusive. Potency means the concentration at half of the fitted maximal effect.

SMILES	NPC1 promoter act	FLuc modulator	ELG1 genotox	SMN2 splice enh	Rab9 promoter act
CCOc1ccc(NC(=O)CCC(=O)NNC(=O)COc2ccc(C)cc2Br)cc1	?	2.1µM*	?	.	?
C=CCNC(=O)c1cnn(-c2ccccc2)c1-c1ccccc1	-2%	-2%	-5%	.	-1%
COC(=O)C1=C(C(=O)OC)[C@@H]2N(C)c3ccccc3[C@@]23C[C@@H](C(=O)OC)N(S(=O)(=O)c2ccc(C#N)cc2)C3=N1	.	.	.	-2%[9.22 µM]	.
NC(=O)c1cccnc1Oc1ccc(Cl)cc1Cl	0%	-11%	-1%	.	-1%
C/C(=N\NC(=O)c1ccc([N+](=O)[O-])cc1Cl)c1ccccc1	?	?	?	.	3.5µM*
O=C(Nc1ccc(Cl)cc1)Nc1cccc2nsnc12	?	4.8µM*	?	.	?
CCOc1ccc(-c2[nH]ncc2-c2ccccc2)c(O)c1	-4%	1%	0%	.	2%
CN1CCN(CC(=O)Nc2nc(-c3ccccc3)cs2)CC1	-4%	-18%	2%	-2%	-2%
CC(O)CC(C)O (stereo not given)	-2%	1%	-1%	-9%	-3%
CN(C(=O)CSc1nnc(Nc2ccccc2)s1)c1c(N)n(Cc2ccccc2)c(=O)[nH]c1=O	2%	-29%	1%	.	-2%
O=C(Nc1nnc(C2CC2)s1)c1ccco1	?	?	?	30%	3.2µM*
Cc1cccc(NC(=O)c2ccc(C(=O)c3ccccc3)cc2)n1	?	9.5µM*	21µM*	.	?
O=C(CSc1ccc(C(F)(F)F)cn1)Nc1ccccc1	-1%	-5%	-1%	.	1%
Cc1cc(NC2CCCCC2)nc(-n2nc(C)cc2C)n1	2%[46.1 µM]	.	.	.	-13%[46.1 µM]
c1ccc(-c2noc(CSc3nc4ccccc4o3)n2)cc1	4%	?	1%	.	7%
Cc1ccc([N+](=O)[O-])cc1NC(=O)c1ccc(C(C)(C)C)cc1	-4%	?	-10%	8%	0%
O=C(C1CCCN(S(=O)(=O)c2ccc(Br)s2)C1)N1CCN(c2ccc(F)cc2)CC1 (stereo not given)	.	0%	.	6%	.
COc1ccc(C2c3c(n(C)c4ccccc34)C(=O)N2CC(=O)Nc2ccccc2F)cc1 (stereo not given)	.	-7%	.	.	.
COC(=O)[C@@]12CCCCN1[C@H](c1ccc(-c3ccc4c(c3)OCO4)c(OC)c1)[C@@H]1C(=O)N(C)C(=O)[C@@H]12	0%	0%	-7%	.	3%
COc1cccc(NC(=O)c2ccc3nsnc3c2)c1	?	12µM*	?	.	?
O=C(CC(Nc1ccc(Cl)cc1)C(=O)O)c1ccccc1 (stereo not given)	2.8µM*	1.7µM*	16µM*	18µM*	2.2µM*
O=C(Nc1cccc(Cl)c1)Nc1nc(-c2ccc(Cl)cc2)cs1	-7%	-2%	-2%	-46%	-9%
N#C/C(=C\Nc1ccc2c(c1)OCCO2)c1nc(-c2ccccc2)cs1	0%	3%	?	-15%	-12%
C#CCSc1nnc(-c2ccc(OC)cc2)o1	2.8µM*	7.6µM*	10µM*	?	2.8µM*
Cc1ccsc1-c1ccnc(-n2cccc2)n1	4%	?	0%	-13%	12%
SMILES	NPC1 promoter act	FLuc modulator	ELG1 genotox	SMN2 splice enh	Rab9 promoter act
C#CCn1c(=NC(=O)c2cccs2)sc2cccc(OC)c21	1%	?	?	-14%	30%
CC(=O)c1cccc(NC(=O)NCc2cccs2)c1	0%	?	-3%	7%	-6%
COC(=O)c1ccccc1NC(=O)CSc1cc(-c2ccccc2)nc(C)n1	.	3%	.	.	.
COc1ccc(CNC(=O)CCCCCNC(=O)N2CCn3c2nc2ccccc23)cc1	-14%	17µM*	0%	.	-2%
CC(C)CC(NC(=O)C1CCC(C)CC1)C(=O)Nc1ccc2c(c1)OCCO2 (stereo not given)	22%	17µM*	?	7%	27%
CCC(Sc1nnc(-c2ccc(OC)c(OC)c2)c(-c2ccc(OC)c(OC)c2)n1)C(=O)NC1CCCC1 (stereo not given)	.	0%	.	.	.
Cc1ccc(/C=N/n2c(C)cc(C)c(C#N)c2=O)o1	-1%	-2%	-1%	-21%	-1%
Cc1ccc(C)c(OCCn2cc(C(=O)c3ccco3)c3ccccc32)c1	.	-2%	.	11%	.
COc1cccc(/C=N/NC(=O)c2cccs2)c1	?	5.4µM*	21µM*	.	2.8µM*
CCCCNc1c(-c2ccc(-c3cccc(Cl)c3)cc2)nc2ccccn12	?	11µM*	-1%	.	4µM*
Cc1ccc(C(C)C)cc1OCC(=O)Nc1ccc(-n2cnnn2)cc1	0%	1%	-3%	.	-2%
CCCc1ccc(C(=O)NNC(=O)c2ccc(Br)cc2)cc1	-2%	3%	-1%	-21%	0%
CC(=O)Nc1ccc(S(=O)(=O)NCc2cc(=O)n(C)c(=O)n2C)cc1	-3%	1%	0%	.	-7%
COC(=O)Cn1c(=NC(=O)c2cccc(OC)c2)sc2cc(OC)ccc21	12%	3µM*	-1%	-8%	11%
COc1cccc(/C=N/NC(=O)COc2cccc3cccnc23)c1O	-8%	12µM*	3%	-23%	-25%
C=CCOc1ccc(CNc2nccs2)cc1OCC	-2%	-18%	2%	-24%	-2%
O=[N+]([O-])c1ccc(N=Cc2sc3ccccc3c2O)cc1	22%	?	8.2µM*	25µM*	?
CCc1ccc(NC(=O)c2cc(S(=O)(=O)N3CCCCCC3)ccc2F)cc1	.	4%	.	.	.
Cc1ccc2c(c1)c1cccc3c1n2CCN3CCC(N)=O	3.2µM*	6µM*	5µM*	20µM*	3.2µM*
O=C(N=C1SCC(=O)N1c1ccccc1Cl)c1ccccc1	?	?	?	13µM*	2µM*
